Shown are actives, neighbours in structure and some others; about 9.4% of the full set was active somewhere.
IMPase Li inh – membrane-permeable IMPase blocker, potentiated with lithium | AID 1457 | Potency, µM (titrated, usually from 59.4 µM), usual class: inhibitors | hit rate 0.35% among 210,000 | CHO-M1 cells, IP1 TR-FRET (IP-One), carbachol + lithium;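 note: IP1 builds up when IMPase is blocked and the TR-FRET signal falls; nearly all actives have a fitted effect of over 50% in size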
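CHO-M1, 2000 cells/well, 16–30 h culture; cpd + low Li+, 30 min 37C; lysis with d2-IP1/Eu-anti-IP1 Ab, 10 min RT; TR-FRET 665/620 ratio and 620 channel; AC50 via Hill.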
ALDH1A1 inh – blocks purified human ALDH1A1 activity; Purified ALDH1A1, NADH fluorescence, propionaldehyde substrate; Potency, µM (titrated, usually from 75.3 µM), hits mostly inhibitors; hit rate 7.3% among 220,000; active = well fitted inhibition curve with a large enough effect, not every such curve was filed as active; inconclusive = small, poorly fitted or top-dose-only effect, or another doubt; inactive = no such curve, though single readings can be large or run the other way
HPGD inh – HPGD (human) dehydrogenase inhibition; P15428; purified HPGD, NADH fluorescence kinetic, PGE2 substrate; Potency, µM, hits mostly inhibitors; hit rate 4.3% among 150,000; AID 894; active = well fitted inhibition curve with a large enough effect, not every such curve was filed as active; inconclusive = small, poorly fitted or top-dose-only effect, or another doubt; inactive = no such curve, though single readings can be large or run the other way
Target sequence (P15428 whole entry, looked up): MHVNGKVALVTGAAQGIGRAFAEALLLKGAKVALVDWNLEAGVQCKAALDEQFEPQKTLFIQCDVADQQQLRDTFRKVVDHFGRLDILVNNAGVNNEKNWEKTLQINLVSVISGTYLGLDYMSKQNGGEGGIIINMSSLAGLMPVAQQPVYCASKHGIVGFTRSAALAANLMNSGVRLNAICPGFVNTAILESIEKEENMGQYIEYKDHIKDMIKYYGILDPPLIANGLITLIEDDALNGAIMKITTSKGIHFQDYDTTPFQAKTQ
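20 nM HPGD preincubated 15 min at room temperature with compound in 50 mM Tris-HCl pH 8, 0.01% Tween 20. Started with 1 mM NAD+ and 30 uM prostaglandin E2; NADH fluorescence (360/450 nm) read 5 times over 30-s intervals, last minus first.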
HTT cytoprotect – cytoprotection in Huntington HTT-Q103 PC12 cell model; PC12 HTT-Q103 induced, cytoprotection, ATP luminescence, 40 h; Potency, µM (series often up to 56.4 µM), actives largely listed as activators; hit rate 0.14% among 230,000; AID 1471; note: nearly all actives have a fitted effect of over 45% in size
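PC12 cells stably carrying ecdysone-inducible Htt exon 1 (Q103)–GFP were induced with 100 nM tebufenozide (final) alongside library compounds in a dose series. Cytoprotection was scored as retained ATP by ATPlite luminescence.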
IMPase inh – membrane-permeable compound that blocks inositol monophosphatase; AID 901; P97697; inhibition (IP1 accumulation), % at 46.1 µM; CHO-M1 cells, IP1 accumulation, HTRF TR-FRET ratio; 120,000 tested, under 10 active; active = well fitted curve in the direction sought with a large enough effect in the signal ratio, not every such curve was filed as active; inconclusive = small, poorly fitted or top-dose-only effect, or a change in a side signal; inactive = no such curve, though single readings can be large or run the other way; the % refers to the signal ratio;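 note: cells stimulated with carbachol in lithium chloride buffer; higher means more IMPase inhibition seen as more IP1 and lower FRET ratio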
Target sequence (P97697 whole entry, looked up): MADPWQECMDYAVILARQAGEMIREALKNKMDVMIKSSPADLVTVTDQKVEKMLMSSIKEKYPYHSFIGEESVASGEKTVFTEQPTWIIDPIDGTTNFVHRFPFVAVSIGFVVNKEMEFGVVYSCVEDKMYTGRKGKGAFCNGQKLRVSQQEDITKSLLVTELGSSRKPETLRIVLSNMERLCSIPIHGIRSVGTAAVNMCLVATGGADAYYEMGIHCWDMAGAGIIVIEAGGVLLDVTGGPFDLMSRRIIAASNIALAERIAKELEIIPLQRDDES
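The IP-One HTRF competitive assay in carbachol-stimulated CHO-M1 cells quantifies cellular IP1. Compounds spanned up to 46 uM final, and activity is expressed as AC50 from concentration-response fits of the ratio and donor data.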
HTT aggregate – mutant huntingtin aggregation inhibition. Potency, µM (top dose mostly 46.1 µM), actives largely listed as inhibitors. hit rate 1.1% among 220,000. AID 1688. PC12 HttQ103-GFP aggregates, Acumen cytometry, 40 h; note: nearly all actives have a fitted effect of over 60% in size
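PC12/HTTQ103-GFP, ecdysone-inducible; teb 100 nM; cpd qHTS titration; GFP aggregates read on laser cytometer, Ex 488/Em 500-530 nm.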
Numbers stand for hits; 0 = inactive; ? = inconclusive; - = no result shown; ! = not active in a repeat; [ ] = dose if it differs, or a comment. Unless noted, calls come from the whole dose curve; as a rule, active = well fitted curve in the direction sought with a large enough effect; inconclusive = small, poorly fitted or top-dose-only effect, or another doubt; inactive = no such curve, though single readings can be large; an effect the other way counts as inactive or inconclusive.

SMILES	IMPase Li inh	ALDH1A1 inh	HPGD inh	HTT cytoprotect	IMPase inh	HTT aggregate
Cc1cccc(-n2ncc3c(N4CC(C)CC(C)C4)ncnc32)c1 (centres undefined)	0	25µM	0	0	0	22µM
COc1cccc(N2C(=O)CC(N3CCC(c4nc5ccccc5[nH]4)CC3)C2=O)c1 (centres undefined)	0	32µM	0	0	0	0
c1csc(-c2nn3c(-c4ccncc4)nnc3s2)c1	0	0	0	0[0.074 µM]	0	0
NC(=O)C1CCN(C(=O)c2ccc3c(=O)n(Cc4ccco4)c(SCC(=O)c4ccccc4)nc3c2)CC1	0	14.1µM	-	0	-	0
O=S(=O)(c1ccccc1)c1nc(-c2ccc(Cl)cc2Cl)oc1N1CCCCCC1	-	-	-	-	0	-
Cc1cc(C)nc(/N=C2\NC(=O)CC(C(=O)O)N2c2ccc(Oc3ccccc3)cc2)n1 (centres undefined)	0	0	12.6µM	0	0	0
N/C(=N\OC(=O)c1ccc([N+](=O)[O-])cc1)c1cccnc1	-	0	-	0[10 µM]	0	0
Cc1ccc(C2C(C#N)=C(N)OC3=C2C(=O)CC(C)(C)C3)s1 (centres undefined)	-	-	-	0[10 µM]	-	0[9.22 µM]
O[C@@H]1CC[C@H]2Cc3ccccc3N=C21	-	-	-	0	-	-
O=[N+]([O-])c1cccc2c(Cl)ccnc12	0	?	-	?	-	0[9.22 µM]
CCCN1C(=O)C2(C(C(=O)c3ccc(C)o3)=C(O)C(=O)N2CCCN2CCOCC2)c2ccccc21 (centres undefined)	10µM	10µM	0	0[0.074 µM]	0	0
COCC(=O)N1CCC2(CC1)CCN(c1ccccc1)CC2	0	?	0	0	-	-
CCOc1cc(CNc2ccc(N(C)C)cc2)cc(Br)c1OCC(=O)NC(C)(C)C	0	3.16µM	0	0[10 µM]	?	0
CCCCCCC1=Cc2cc(OC)c(OC)cc2C(C(C(C)=O)C(=O)OCC)O1 (centres undefined)	-	0[13.5 µM]	-	0[10 µM]	-	-
CC#CCN1c2ccccc2[C@]23C[C@@H](C(=O)OC)N(C(=O)c4cccs4)C2=NC(C(=O)OC)=C(C(=O)OC)[C@H]13	0	0[13.5 µM]	0	0[10 µM]	-	-
COC(=O)NC(c1ccc2c(c1)OCO2)C(C(=O)OC)C(=O)OC (centres undefined)	0	0	0	0	-	-
O=C(NCC1CCCO1)c1ccccc1 (centres undefined)	0	0	20µM	0	0	0
C/C(CCN1CCCCc2nc(C)c(C)cc21)=N\OC[C@@H](O)[C@@H]1O[C@@H]2OC(C)(C)O[C@@H]2[C@H]1O	-	0[13.5 µM]	-	?	-	-
C#CCCCO/N=C1/C[C@@H](O)[C@@H](O)[C@@H]2[C@@H]3C(=O)N([C@@H](C)c4ccccc4)C(=O)[C@H]3CC[C@@H]12	-	0[13.5 µM]	-	?	-	-
COc1ccc(C2CC(c3ccccc3)=NN2C(=S)Nc2ccccc2)cc1 (centres undefined)	0	0	-	-	-	?
CCCC/C=C/C(NC(=O)OCc1ccccc1Cl)c1ccccc1 (centres undefined)	0	0	?	0	-	-
Cc1cc(=O)c2n(Cc3ccc(Cl)cc3)nc[n+]2[nH]1	0	20µM	0	0	0	0
O=C1OCCC1Sc1nnc(-c2ccccc2Cl)n1Cc1ccccc1 (centres undefined)	0	0	0	-	-	0
Cc1cccc(Nc2n[nH]c(C)c2[N+](=O)[O-])c1	0	0	11µM	0[10 µM]	-	0
COc1ccc(C(O)CNc2ccc(C)cc2)cc1 (centres undefined)	0	20µM	0	0	0	0
SMILES	IMPase Li inh	ALDH1A1 inh	HPGD inh	HTT cytoprotect	IMPase inh	HTT aggregate
O=C(NCc1ccco1)c1ccccc1-c1nc(-c2ccccc2)no1	0	?	0	0	0	0[9.22 µM]
COc1ccccc1N/N=C/c1ccc2c(c1)OCO2	0	?	15.8µM	0[10 µM]	-	?
CSc1nc(-c2ccco2)cc(-c2ccccc2)c1C#N	0	?	?	0[0.074 µM]	?	0
COC(=O)c1cc(C(=O)OC)cc(N2C(=O)CC(Sc3nc(C)cc(C)n3)C2=O)c1 (centres undefined)	0	12.6µM	0	0[0.074 µM]	0	0
Cc1nn(-c2ccccc2)c(N)c1N=Nc1ccccc1	0	?	20µM	-	-	0
CCCN1C(=O)/C(=C/c2ccc(N3CCOCC3)cc2)NC1=S	0	6.3µM	-	0	-	0
Cc1ccc(N2C(=O)CSCC2=O)cc1	0	0	0	0	0	0
O=[N+]([O-])c1ccc(NN=C2c3ccccc3Cc3ccccc32)c([N+](=O)[O-])c1	0	0[13.5 µM]	0	0[10 µM]	-	-
CCCC1=Nc2cc(C(=O)NCc3ccccc3)ccc2Sc2ccccc21	-	-	-	-	0	-
C=CCOc1c(OC)cc(Cl)cc1C1NC(=O)NC(C)=C1C(C)=O (centres undefined)	0	0	0	0	0	0
CCCS(=O)(=O)N1CCC(C(=O)NC2CCC(C)CC2)CC1 (centres undefined)	-	13µM	-	0	0	0
CC(C)CN1C(=O)C(=Nc2cccnc2)c2ccccc21	0	1µM	-	0	-	0
CCOC(=O)N1CCC(NC(=O)c2cnn3c2NC(c2ccco2)CC3C(F)(F)F)CC1 (centres undefined)	0	?	0	0[0.074 µM]	0	0
Cc1ccc2c(c1)N(CC(=O)NCc1ccco1)C(=O)CO2	0	0	0	0[1.9 µM]	0	0
Cc1onc(-c2ccccc2Cl)c1C(=O)Nc1cccnc1	0	22µM	0	0[10 µM]	0	0
C/C(=C\C(=O)O)C(=O)Nc1nccs1	0	0	0	0	0	0.112µM
CCc1cc2c(=O)n(Cc3ccccc3)c(SC3CCOC3=O)nc2s1 (centres undefined)	0	2.82µM	-	0	-	0
N#CC(C#N)=C1C=C2C=C(N3CCCCC3)CCC2CC1 (centres undefined)	0	0	0	-	-	10µM
CN1CCC2(CC1)N=C(c1ccc(F)cc1)C(=S)N2C(=O)c1ccccc1	-	22µM	-	0[10 µM]	0	0
COc1ccc(S(=O)(=O)Nc2ccc(F)c(F)c2)cc1Cl	0	?	0	0	0	?
COCCn1c(=O)c(-c2ccc(Cl)cc2)nc2cnc(N(C)C)nc21	0	?	-	0	-	-
CC(C)C(c1nnnn1C(C)(C)C)N1CCC(Cc2ccccc2)CC1 (centres undefined)	0	22µM	0	-	-	0
CN(C)S(=O)(=O)c1ccc(S(=O)(=O)N(CC(=O)Nc2ccccc2)CC2CCCO2)cc1 (centres undefined)	0	?	0	0[10 µM]	0	0
COC(=O)C1(C(=O)OC)CC2=C[C@H](CC2=O)Cc2ccccc2[C@@H]1C[N+](=O)[O-]	0	0	0	0	-	-
CCN(CC)c1ccc(N=Cc2ccc([N+](=O)[O-])o2)cc1	0	?	0	0[10 µM]	-	14µM
O=C(C1CCC(CNS(=O)(=O)c2ccc(F)cc2)CC1)N1CCOCC1 (centres undefined)	0	0	-	0	-	0

From PubChem
